The structures appear in SMILES notation. Results filed as inconclusive are left out. Where a call stands in place of a potency, no number is given. Activity calls are given as the source filed them. Unless noted, the call rests on the fitted dose curve.

System in one assay: not listed separately
Put plainly: cAMP Responsive Elements (CRE) small molecule agonists, cell-based qHTS assay (AID 1963590). To be noted: CRE-bla HEK293T, beta-lactamase FRET ratio, 3 h; series mostly up to 92.4 µM. The method, boiled down:
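Test agents in DMSO were incubated 3 h at 37 C/5% CO2 with CRE-bla HEK 293T cells seeded 18 h earlier; LiveBLAzer B/G FRET substrate was added and read after 2 h at room temperature.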
On the technique in general: In qHTS, concentration-response curves come from the screen itself.
Regarding `O=C1CCCCCCCCCCC1`, the Potency result was “inactive”.

In the case of `CC(=O)[C@H]1CC[C@H]2[C@@H]3CC=C4C[C@@H](O)CC[C@]4(C)[C@H]3CC[C@]12C`, the Potency entry was “inactive”.

For the compound `O=C1O[C@H](CO)[C@@H](O)[C@H](O)[C@H]1O`, the Potency result was “inactive”.

Take `Brc1nc2ccccc2s1`: the Potency result was “inactive”.

For the compound `Oc1ccc2ccccc2c1N=Nc1ccccc1`, the Potency entry was “inactive”.

Take `Nc1cc([N+](=O)[O-])ccc1C(=O)O`: the Potency result was “inactive”.

For `CCCCC1(COC(=O)CCC(=O)O)C(=O)N(c2ccccc2)N(c2ccccc2)C1=O`, the Potency result was “inactive”.

`CN(C)CCCN`: the Potency result is “inactive”.

Regarding `C=C(C)C(=O)O[C@H]1C[C@@H]2CC[C@@]1(C)C2(C)C`, the Potency entry is “inactive”.

Turning to `C=CCOC(=O)c1ccccc1C(=O)OCC=C`, the Potency entry was “inactive”.

For `CC(=O)c1ccc(S(=O)(=O)NC(=O)NC2CCCCC2)cc1`, the Potency entry is “inactive”.

Turning to `CCC(O)OC(O)CC` (centres undefined), the Potency result is “inactive”.

As to `COCCOC(=O)c1ccccc1C(=O)OCCOC`, the Potency entry was “inactive”.

On to `CC(C)CC(=O)CC(C)CC(C)C` (centres undefined), for which the Potency entry was “inactive”.

Consider `Cc1cc(Cc2ccc(N)c(C)c2)ccc1N`, for which the Potency result was “inactive”.

With `CCC[C@H](N[C@@H](C)C(=O)N1[C@H](C(=O)O)C[C@@H]2CCCC[C@@H]21)C(=O)OCC`, the Potency result was “inactive”.

As for `c1ccc2c(c1)Cc1ccccc1-2`, the Potency entry was “inactive”.

Take `CCCOC(=O)NCCCN(C)C`: the Potency entry is “inactive”.

For the compound `CCCCOC(=O)CC(CC(=O)OCCCC)(OC(C)=O)C(=O)OCCCC`, the Potency entry is “inactive”.

As to `C=CC[N+](C)(C)CC=C`, the Potency entry is “inactive”.

With `CC(O)COCC(C)O` (centres undefined), the Potency entry was “inactive”.

`CCCCC/C=C\C/C=C\CCCCCCCC(=O)OC`: the Potency result is “inactive”.

As for `Nc1ncnc2nc[nH]c12`, the Potency entry was “inactive”.

`NCCOCCO`: the Potency entry was “inactive”.

Regarding `CC(=O)Oc1ccc(C)cc1`, the Potency entry was “inactive”.

As to `O=S1(=O)CCCO1`, the Potency entry is “inactive”.

As to `O=[N+]([O-])c1cccc(Cl)c1`, the Potency entry was “inactive”.

`CCOCC(=O)O`: the Potency entry was “inactive”.

Consider `C=CCc1ccc(OC)c(OC)c1`, for which the Potency result is “inactive”.

`Clc1ccccn1`: the Potency entry is “inactive”.

`Cc1cccc([N+](=O)[O-])c1C`: the Potency entry was “inactive”.

System in a further assay: not listed separately
Put plainly: cAMP Responsive Elements (CRE) small molecule antagonists, cell-based qHTS assay (AID 1963591; active means well fitted inhibition curve with a large enough effect in the signal ratio in the repeat runs, not every such curve was filed as active; the % refers to the signal ratio). To be noted: CRE-bla HEK293T, beta-lactamase FRET ratio; series mostly up to 92.4 µM. The gist of the method: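 Reporter line CRE-bla HEK 293T in dialyzed-FBS DMEM; cells preincubated 18 h, treated 3 h with compound plus NKH477 (0.25 uM final); LiveBLAzer FRET, 2 h RT.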
Turning to `O=C1CCCCCCCCCCC1`, the Potency result is “inactive”.

Regarding `CC(=O)[C@H]1CC[C@H]2[C@@H]3CC=C4C[C@@H](O)CC[C@]4(C)[C@H]3CC[C@]12C`, the Potency result was “inactive”.

With `O=C1O[C@H](CO)[C@@H](O)[C@H](O)[C@H]1O`, the Potency result is “inactive”.

`Brc1nc2ccccc2s1`: the Potency entry was “inactive”.

As to `Nc1cc([N+](=O)[O-])ccc1C(=O)O`, the Potency entry is “inactive”.

For the compound `CCCCCCCCOc1ccc(C(=O)c2ccccc2)c(O)c1`, the Potency entry was “inactive”.

In the case of `Clc1ccc(Cl)c(Cl)c1Cl`, the Potency entry is “inactive”.

On to `COc1ccc(C(Cl)=C(c2ccc(OC)cc2)c2ccc(OC)cc2)cc1`, for which the Potency result was “inactive”.

With `CCCCC1(COC(=O)CCC(=O)O)C(=O)N(c2ccccc2)N(c2ccccc2)C1=O`, the Potency entry is “inactive”.

Take `CN(C)CCCN`: the Potency result was “inactive”.

Regarding `C=C(C)C(=O)O[C@H]1C[C@@H]2CC[C@@]1(C)C2(C)C`, the Potency result was “inactive”.

With `C=CCOC(=O)c1ccccc1C(=O)OCC=C`, the Potency entry is “inactive”.

`CC(=O)c1ccc(S(=O)(=O)NC(=O)NC2CCCCC2)cc1`: the Potency entry is “inactive”.

As for `CCC(O)OC(O)CC` (centres undefined), the Potency result was “inactive”.

As to `COCCOC(=O)c1ccccc1C(=O)OCCOC`, the Potency entry was “inactive”.

As to `CC(C)CC(=O)CC(C)CC(C)C` (centres undefined), the Potency entry was “inactive”.

As to `O=C(/C=C/C=C/c1ccc2c(c1)OCO2)N1CCCCC1`, the Potency entry is “inactive”.

With `c1ccc2c(c1)Cc1ccccc1-2`, the Potency entry was “inactive”.

Regarding `CCCOC(=O)NCCCN(C)C`, the Potency result is “inactive”.

As for `CCCCOC(=O)CC(CC(=O)OCCCC)(OC(C)=O)C(=O)OCCCC`, the Potency entry was “inactive”.

On to `C=CC[N+](C)(C)CC=C`, for which the Potency entry was “inactive”.

Turning to `CC(O)COCC(C)O` (centres undefined), the Potency entry was “inactive”.

In the case of `CCCCC/C=C\C/C=C\CCCCCCCC(=O)OC`, the Potency entry was “inactive”.

For `Nc1ncnc2nc[nH]c12`, the Potency result was “inactive”.

As for `Cc1ccc(N)c(S(=O)(=O)O)c1`, the Potency result is “inactive”.

On to `NCCOCCO`, for which the Potency result was “inactive”.

In the case of `CC(=O)Oc1ccc(C)cc1`, the Potency entry was “inactive”.

Turning to `O=S1(=O)CCCO1`, the Potency entry is “inactive”.

With `O=[N+]([O-])c1cccc(Cl)c1`, the Potency result is “inactive”.

For the compound `CCOCC(=O)O`, the Potency entry is “inactive”.

On to `C=CCc1ccc(OC)c(OC)c1`, for which the Potency entry is “inactive”.

Regarding `Clc1ccccn1`, the Potency result was “inactive”.

As to `Cc1cccc([N+](=O)[O-])c1C`, the Potency entry is “inactive”.

The next assay deals with Beta-2 adrenergic receptor (Homo sapiens) (UniProt P07550). Put plainly: Adrenergic beta2 receptor (ADRB2) small molecule antagonists, cell-based qHTS assay (AID 1963592). Further: nearly all actives have a fitted effect of over 50% in size. To be noted: CHO-ADRB2 cells, isoproterenol-stimulated cAMP HTRF ratio, 0.5 h; series mostly up to 92.4 µM. The gist of the method: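 Assay format: CHO-ADRB2 cells, 18-20hr seeding at 37C/5% CO2, then compound plus 1nM isoproterenol agonist mix for 0.5hr RT. Homogeneous time-resolved fluorescence cAMP detection after 1hr, expressed as 665/615 nm ratio.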
Beta-2 adrenergic receptor (Homo sapiens), sequence (P07550 whole entry, looked up): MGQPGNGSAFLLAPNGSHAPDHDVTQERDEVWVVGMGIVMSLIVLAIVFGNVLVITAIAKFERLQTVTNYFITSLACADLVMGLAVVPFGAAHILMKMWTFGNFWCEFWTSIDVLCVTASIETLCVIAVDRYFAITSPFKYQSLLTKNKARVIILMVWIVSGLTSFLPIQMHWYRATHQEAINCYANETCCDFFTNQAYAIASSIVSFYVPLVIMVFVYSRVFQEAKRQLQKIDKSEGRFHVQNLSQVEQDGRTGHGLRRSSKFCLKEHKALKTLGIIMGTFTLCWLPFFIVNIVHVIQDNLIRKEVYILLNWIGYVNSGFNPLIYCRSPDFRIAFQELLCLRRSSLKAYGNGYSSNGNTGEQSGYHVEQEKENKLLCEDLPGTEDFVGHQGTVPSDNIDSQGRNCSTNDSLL
Take `O=C1CCCCCCCCCCC1`: the Potency entry is “inactive”.

On to `CC(=O)[C@H]1CC[C@H]2[C@@H]3CC=C4C[C@@H](O)CC[C@]4(C)[C@H]3CC[C@]12C`, for which the Potency result is “inactive”.

As for `O=C1O[C@H](CO)[C@@H](O)[C@H](O)[C@H]1O`, the Potency result is “inactive”.

Turning to `Brc1nc2ccccc2s1`, the Potency result is “inactive”.

Take `Oc1ccc2ccccc2c1N=Nc1ccccc1`: the Potency result is “inactive”.

In the case of `Nc1cc([N+](=O)[O-])ccc1C(=O)O`, the Potency result is “inactive”.

As for `CCCCCCCCOc1ccc(C(=O)c2ccccc2)c(O)c1`, the Potency entry was “inactive”.

With `Clc1ccc(Cl)c(Cl)c1Cl`, the Potency result is “inactive”.

As to `CCCCC1(COC(=O)CCC(=O)O)C(=O)N(c2ccccc2)N(c2ccccc2)C1=O`, the Potency entry is “inactive”.

On to `CN(C)CCCN`, for which the Potency result is “inactive”.

`C=C(C)C(=O)O[C@H]1C[C@@H]2CC[C@@]1(C)C2(C)C`: the Potency entry was “inactive”.

Consider `C=CCOC(=O)c1ccccc1C(=O)OCC=C`, for which the Potency entry is “inactive”.

Regarding `CC(=O)c1ccc(S(=O)(=O)NC(=O)NC2CCCCC2)cc1`, the Potency result was “inactive”.

On to `CCC(O)OC(O)CC` (centres undefined), for which the Potency result was “inactive”.

As for `COCCOC(=O)c1ccccc1C(=O)OCCOC`, the Potency entry was “inactive”.

`CC(C)CC(=O)CC(C)CC(C)C` (centres undefined): the Potency entry was “inactive”.

For `O=c1n(CC2CO2)c(=O)n(CC2CO2)c(=O)n1CC1CO1` (centres undefined), the Potency entry is “inactive”.

Turning to `O=C(/C=C/C=C/c1ccc2c(c1)OCO2)N1CCCCC1`, the Potency result is “inactive”.

Consider `Cc1cc(Cc2ccc(N)c(C)c2)ccc1N`, for which the Potency entry was “inactive”.

For the compound `CCC[C@H](N[C@@H](C)C(=O)N1[C@H](C(=O)O)C[C@@H]2CCCC[C@@H]21)C(=O)OCC`, the Potency entry is “inactive”.

Regarding `c1ccc2c(c1)Cc1ccccc1-2`, the Potency entry is “inactive”.

Turning to `CCCOC(=O)NCCCN(C)C`, the Potency result is “inactive”.

With `CCCCOC(=O)CC(CC(=O)OCCCC)(OC(C)=O)C(=O)OCCCC`, the Potency entry is “inactive”.

As to `CCCCC/C=C\C/C=C\CCCCCCCC(=O)OC`, the Potency result was “inactive”.

As for `Nc1ncnc2nc[nH]c12`, the Potency result is “inactive”.

On to `Cc1ccc(N)c(S(=O)(=O)O)c1`, for which the Potency result is “inactive”.

Consider `NCCOCCO`, for which the Potency result is “inactive”.

`CC(=O)Oc1ccc(C)cc1`: the Potency entry is “inactive”.

`O=S1(=O)CCCO1`: the Potency entry is “inactive”.

Regarding `C=C(C)C(=O)OCC(CC)(COC(=O)C(=C)C)COC(=O)C(=C)C`, the Potency entry is “inactive”.

Turning to `O=[N+]([O-])c1cccc(Cl)c1`, the Potency entry was “inactive”.

Regarding `CCOCC(=O)O`, the Potency result was “inactive”.

Consider `C=CCc1ccc(OC)c(OC)c1`, for which the Potency result is “inactive”.

For `Clc1ccccn1`, the Potency entry was “inactive”.

For the compound `Cc1cccc([N+](=O)[O-])c1C`, the Potency result is “inactive”.

Source of the values: PubChem BioAssay (Tox21).
